In PubChem BioAssay (Tox21) one finds Potency and activity change, negative = cytotoxicity data, which are given here for 40 compounds.

The structures appear in SMILES notation. Records with an inconclusive call do not appear. Where a call stands in place of a potency, no number is given. Unmarked numbers belong to inactive results. Active and inactive are the calls of the source. Calls come from the whole dose curve; as a rule, active = well fitted cell-killing curve with a large enough effect in the repeat runs; inconclusive = weak or mixed curves, or effect the other way; inactive = flat fitted curve, though single readings scatter.
Potency is the fitted concentration of half-maximal effect.

The experiment can be described thus: qHTS assay to identify small molecule antagonists of the retinoid acid receptor (RAR) signaling pathway - cell viability counter screen (AID 1159551). Note: nearly all actives have a fitted effect of over 35% in size. The conditions noted are these: C3RL4 cells viability, ATP luminescence (CellTiter-Glo), 6 h; series mostly up to 92.4 µM. From the text: U.S. Tox21 Program National Center for Advancing Translational Sciences [NCATS] NIH Chemical Genomics Center [NCGC] U.S. Environmental Protection Agency [EPA] National Institutes of Environmental Health Sciences [NIEHS] National Toxicology Program [NTP] U.S. Food and Drug Administration [FDA] Tox21 Assay Overview: All-trans Retinoic acid (atRA) is the potent natural metabolite of retinol and plays an important role in normal embryonic development and maintenance of cellular phenotype in adult animals. atRA is the activating ligand for the retinoic acid receptors (RARs) which form heterodimers with retinoid X receptors (RXRs) on the retinoic acid response element (RARE). Through activation of the RAR/RXRs nuclear receptors, atRA regulates the transcription of a large number of protein-coding genes and regulatory RNAs. Intracellular levels of atRA are controlled by the retinol signaling pathway (RSP) that regulates the biosynthesis and catabolism of atRA to maintain physiological levels. Chemicals that interfere with the RSP can cause abnormal intracellular levels of atRA and therefore are potential developmental toxicants. To assess compounds for the potential adverse effect on embryonic development through interfering with retinol signaling, a cell-based RARE luciferase reporter gene assay was used. C3RL4 cell line (OARSA/CFSAN/FDA, Laurel, MD) was used to screen Tox21 10K compound library for identifying inhibitors of the RSP. Also cytotoxicity was assessed by determining the viability of cells based on the quantitation of ATP.
Tox21 Assay Protocol Summary: C3RL4 cells were seeded at 1,000/well in 4 uL of assay medium into white solid 1,536-well tissue culture plates (Greiner Bio-One North America Inc. Monroe, NC) using a Multidrop Combi (Thermo Scientific, Waltham, MA) dispenser. After incubation at 37 C and 5% CO2 for an overnight, 23 nL of compounds dissolved in DMSO, positive control or DMSO only were transferred by a Pintool station (Kalypsys, San Diego, CA). One ul of 1 uM (final concentration) of Retinol was added right after the compound addition by using a Flying Reagent Dispenser (FRD) (Aurora Discovery, San Diego, CA). After 6 hr incubation at 37 C and 5% CO2, 5 uL of CellTiter-Glo reagent (Promega Corporation, Madison, WI) was added to each assay plate using an FRD. Luminescence was quantified on a ViewLux plate reader (PerkinElmer, Waltham, MA) after 30 min incubation at room temperature.
As to `CCCCCCCCCCCc1ccccc1`, the Potency result was “inactive”.

For `Nc1cccc(S(=O)(=O)c2cccc(N)c2)c1`, the Potency entry is “inactive”.

With `Cc1[nH]c(C)c(Cl)c(=O)c1Cl`, the activity change, negative = cytotoxicity is -2.2% [at 19 µM].

Take `CC(C)Nc1ccc(NC(C)C)c2c1C(=O)c1ccccc1C2=O`: the Potency was 25.3 µM (active).

As to `COc1ccnc(CS(=O)c2nc3ccc(OC(F)F)cc3[nH]2)c1OC` (stereo not given), the Potency entry was “inactive”.

Consider `O=C1OC(=O)C2C3C=CC(C3)C12` (stereo not given), for which the Potency entry was “inactive”.

For `c1cc(CCCc2ccncc2)ccn1`, the Potency result was “inactive”.

Consider `CC1=CCCC(C)(C)C12CCC(C)O2` (stereo not given), for which the Potency result was “inactive”.

Take `CC[N+]1(CC)CCC(=C(c2ccccc2)c2ccccc2)C1C` (stereo not given): the Potency entry was “inactive”.

For the compound `CCCCC/C=C\C/C=C\CCCCCCCC(=O)NC(C)c1ccccc1` (stereo not given), the Potency entry was “inactive”.

`O[C@@H](COc1cccc2ncccc12)CN1CCN(C2c3ccccc3[C@@H]3[C@H](c4ccccc42)C3(F)F)CC1` (stereo not given in full): the Potency result was “inactive”.

Turning to `O=CC1CC=CCC1` (stereo not given), the Potency result was “inactive”.

Regarding `OCCN1CCN(CCCN2c3ccccc3C=Cc3ccccc32)CC1`, the Potency result is “inactive”.

In the case of `CC(CSC(=O)c1ccccc1)C(=O)N1C[C@@H](Sc2ccccc2)C[C@H]1C(=O)O` (stereo not given in full), the activity change, negative = cytotoxicity was -2.34% [at 19 µM].

In the case of `Nc1ccc(S(=O)(=O)Nc2ccccc2)cc1`, the Potency entry is “inactive”.

As for `N=c1ccn2c(n1)O[C@H]1[C@H](O)[C@@H](CO)O[C@H]12`, the Potency entry was “inactive”.

For `CCCCCCCN`, the Potency entry was “inactive”.

Take `C=C(C)C(=O)OCCO`: the Potency entry was “inactive”.

For `Nc1cc(C(=O)O)c(O)c(S(=O)(=O)O)c1`, the Potency entry is “inactive”.

As to `CCC(CC)Nc1ccc(C)c(C)c1`, the Potency result is “inactive”.

Consider `CCOc1ccc(O)cc1`, for which the Potency result is “inactive”.

Regarding `CC(=O)NO`, the Potency entry is “inactive”.

In the case of `CC1=CC=C(C(C)C)CC1`, the Potency result is “inactive”.

For `Nc1ccc(N)c2c1C(=O)c1ccccc1C2=O`, the Potency was 30.6 µM (active).

For the compound `O=C(O)C1(C(=O)O)CCC1.[NH2-].[NH2-].[Pt+2]`, the Potency result was “inactive”.

Turning to `OCc1cc(C(O)CNCCCCCCOCCCCc2ccccc2)ccc1O` (stereo not given), the Potency result is “inactive”.

For the compound `CN1C[C@H]2c3ccccc3Oc3ccc(Cl)cc3[C@@H]2C1`, the Potency result was “inactive”.

As to `C/C=C/C(=O)CC`, the activity change, negative = cytotoxicity was -1.29% [at 19 µM].

Take `CN(C)CCN(Cc1ccccc1)c1ccccn1`: the Potency result was “inactive”.

With `OC(C#CCN1CCCC1)(c1ccccc1)c1ccccc1`, the Potency result was “inactive”.

For `CCCCc1nc2cccnc2n1Cc1ccc(-c2ccccc2-c2nnn[nH]2)cc1`, the Potency result was “inactive”.

On to `Cc1oc(-c2ccccc2)nc1CCOc1cccc2c1ccn2CCC(=O)O`, for which the Potency result was “inactive”.

For the compound `Nc1ncn([C@H]2C[C@H](O)[C@@H](CO)O2)c(=O)n1`, the Potency entry is “inactive”.

As for `O=[N+]([O-])c1ccc2[nH]ncc2c1`, the Potency result is “inactive”.

On to `CCOc1ccc(N=Nc2ccc(/C=C/c3ccc(N=Nc4ccc(OCC)cc4)cc3S(=O)(=O)O)c(S(=O)(=O)O)c2)cc1`, for which the Potency result is “inactive”.

For `CN(C)CCOC(c1ccccc1)c1ccc(Br)cc1` (stereo not given), the Potency entry is “inactive”.

For `COc1cc(Cl)ccc1Oc1ccc(Cl)cc1Cl`, the Potency entry is “inactive”.

Regarding `CC(=O)OC[C@H]1O[C@@H](n2ncc(=O)[nH]c2=O)[C@H](OC(C)=O)[C@@H]1OC(C)=O`, the Potency result was “inactive”.

In the case of `CC(C)C[C@H]1C(=O)N2CCC[C@H]2[C@]2(O)O[C@](NC(=O)[C@@H]3C=C4c5cccc6[nH]c(Br)c(c56)C[C@H]4N(C)C3)(C(C)C)C(=O)N12`, the Potency result is “inactive”.

Take `COc1ccc(C(=O)N2CCN(CC(=O)N3CCOCC3)CC2)cc1`: the Potency result was “inactive”.
